The nature of this assay: Drug repurposing screens with cells derived from glioblastoma tumor samples (AID 1345199). Note: nearly all actives have a fitted effect of over 40% in size. The note with it: GBM patient neurospheres viability, ATP luminescence, 48 h. The method, then: CD133+ cells were isolated from GBM patient biopsies and cultured as neurospheres. Neurospheres from four patients were used to screen the NCATS pharmaceutical collection (NPC) library of approved drugs and bioactive compounds. […] The neurospheres were incubated with drugs for 48 hours in 1536-well format, then assayed with an ATP content cell viability assay. […] These hits were cherry picked to confirm activity in the four original GBM lines screened plus three other slower growing GMB lines (unable to yield enough cells for a full primary screen). Variable activities of the confirmed primary hits in the different GBM patient lines were observed. The patient line 206 responded to the greatest number of compounds and line 923 responded to the least amount of active compounds.

Where [1] appears, read: at 20 µM (top of the series), tumour line C.
The mark [2] stands for this setting: at 21.2 µM (top of the series), tumour line B.
Where [3] appears, read: at 21.2 µM (top of the series), tumour line D.
The mark [4] stands for this setting: at 21.3 µM (top of the series), tumour line A.
[5] abbreviates: at 45.9 µM (top of the series), tumour line B.
Where [6] appears, read: at 45.9 µM (top of the series), tumour line D.
The mark [7] stands for this setting: at 46.1 µM (top of the series), tumour line C.
Setting [8] is: at 46 µM (top of the series), tumour line A.

Values joined by “and” are separate entries in the source; they are usually repeats but may differ in a detail not shown here. Identical values can stand only once. Results filed as inconclusive are left out. More than one record can exist for a structure, and the calls need not agree. A number with no mark means an inactive call. Active and inactive are the calls of the source. Calls come from the whole dose curve; as a rule, active = well fitted inhibition curve with a large enough effect; inconclusive = small, poorly fitted or top-dose-only effect; inactive = flat fitted curve, though single readings scatter.
% is set by controls: 0 for no effect and ±100 for the full control effect; potency is the fitted concentration of half-maximal effect.

Regarding `Nc1ccc(S(=O)(=O)Nc2ccc(Cl)nn2)cc1`, the activity, negative = cell killing by setting is: under setting [1], -15.3%; under setting [2], -15.4%; under setting [3], -6%; under setting [4], -27.3%; under setting [5], -5.57%; under setting [6], -3.89%. Moreover, the activity, negative = cell killing under setting [7] was -7.4%.
On to `CC(=O)c1ccc2c(c1)N(CCCN(C)C)c1ccccc1S2`, for which the activity, negative = cell killing by setting is: under setting [1], -20.2%; under setting [2], -19.6%. Besides, the Potency (tumour line A) was 10 µM (active).
Take `CN(N=O)C(=O)N[C@@H]1[C@@H](O)[C@H](O)[C@@H](CO)O[C@@H]1O`: the activity, negative = cell killing under setting [1] is -1.98%; the activity, negative = cell killing under setting [2] is -12%; the activity, negative = cell killing under setting [3] is 1.48%; the activity, negative = cell killing under setting [4] was -15.9%.
As to `CNC(=O)Oc1ccc2c(c1)[C@]1(C)CCN(C)[C@@H]1N2C`, the activity, negative = cell killing is, setting by setting: under setting [5], -15.9%; under setting [6], -13.4%; under setting [7], -13.5%. For the same compound, where the note is “tumour line A”, the Potency is 35.5 µM (active).
Take `O=C(O)[C@@H]1CSCN1`: the activity, negative = cell killing reads like this: under setting [5], 0.874%; under setting [6], 4.12%; under setting [7], -12.1%.
In the case of `CC/C=C(\C(=O)N[C@@H]1C(=O)N2C(C(=O)OCOC(=O)C(C)(C)C)=C(COC(N)=O)CS[C@H]12)c1csc(N)n1`, the activity, negative = cell killing runs as follows: under setting [5], -9.61% and -1.73%; under setting [6], -14.3% and 0.361%; under setting [7], -12.1% and -5.64%. Under “tumour line A”, the Potency is 17.8 µM (active).
For the compound `NC(=O)NNc1ccccc1`, the activity, negative = cell killing is, setting by setting: under setting [5], -9.66% and -3.84%; under setting [6], -10.5% and 5.37%; under setting [8], -34.9%; under setting [7], -25.2% and -16.9%.
In the case of `CCC(=O)Nc1ccc(O)cc1`, the activity, negative = cell killing was -16% under setting [5], -0.42% under setting [6], -15.2% under setting [8] and -16.9% under setting [7].
For `Cc1cc2nc3c(=O)[nH]c(=O)nc-3n(C[C@H](O)[C@H](O)[C@H](O)CO)c2cc1C`, the activity, negative = cell killing under setting [5] is -19.3% and -6.89%; the activity, negative = cell killing under setting [6] is -1.31% and -6.94%; the activity, negative = cell killing under setting [8] was -12.8% and -5.49%; the activity, negative = cell killing under setting [7] is -0.108% and 21.1%.
Consider `Cc1ccc2nc(N)[nH]c(=O)c2c1Sc1ccncc1`, for which the activity, negative = cell killing runs as follows: under setting [6], -18.7%; under setting [7], -42.8%. For the setting “tumour line A”, the Potency was 7.08 µM (active).
